Assay results reported in PubChem BioAssay (NCI).
Values joined by “and” are separate entries in the source; they are usually repeats but may differ in a detail not shown here. Identical values can stand only once. About 83,000 compounds went through this panel and 20% of them were active in at least one assay; those are over-represented in the sample as a whole.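 In brief: 96-well plates, 48 h treatment, single concentration, percent growth endpoint.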 Active and inactive are the calls of the source. How the source made its calls: active means growth percent below 10; inactive means the rest.

How the values were obtained:
Assay in all cases: NCI-60 one-dose screen, 48 h (100 = growth as untreated, 0 = no growth, -100 = all killed)
Conditions in all cases: 10 µM unless noted
SK-MEL-2 melanoma = tested on: SK-MEL-2 melanoma
EKVX NSCLC = tested on: EKVX NSCLC
SN12C renal = tested on: SN12C renal
UO-31 renal = tested on: UO-31 renal
TK-10 renal = tested on: TK-10 renal
ACHN renal = tested on: ACHN renal
CAKI-1 renal = tested on: CAKI-1 renal
A498 renal = tested on: A498 renal
CCRF-CEM leukemia = tested on: CCRF-CEM leukemia
MOLT-4 leukemia = tested on: MOLT-4 leukemia
RPMI-8226 leukemia = tested on: RPMI-8226 leukemia
OVCAR-8 ovarian = tested on: OVCAR-8 ovarian
OVCAR-5 ovarian = tested on: OVCAR-5 ovarian
OVCAR-4 ovarian = tested on: OVCAR-4 ovarian
SK-OV-3 ovarian = tested on: SK-OV-3 ovarian
IGROV1 ovarian = tested on: IGROV1 ovarian
OVCAR-3 ovarian = tested on: OVCAR-3 ovarian
HS 578T breast = tested on: HS 578T breast
NCI/ADR-RES ovarian = tested on: NCI/ADR-RES ovarian
SR leukemia = tested on: SR leukemia

Measured: growth

CCOC(=O)Nc1ccc2c(c1)/C(=N\NC(N)=S)c1ccccc1-2
inactive: SK-MEL-2 melanoma 70.1% and 93.2% | EKVX NSCLC 68.3% and 70.8% | SN12C renal 73.3% and 71.9% | UO-31 renal 68% and 82.5% | TK-10 renal 82.2% and 107% | ACHN renal 56.8% and 68.7% | CAKI-1 renal 43% and 73.4% | A498 renal 46.6% and 65.5% | CCRF-CEM leukemia 19.9% and 27.8% | MOLT-4 leukemia 46% and 41.8% | RPMI-8226 leukemia 22.3% | OVCAR-8 ovarian 34.6% and 55.5% | OVCAR-5 ovarian 105% and 92% | OVCAR-4 ovarian 61% and 77.1% | SK-OV-3 ovarian 96.5% and 93.2% | IGROV1 ovarian 93.5% and 103% | OVCAR-3 ovarian 48% and 83.4% | HS 578T breast 69.9% and 92.9% | NCI/ADR-RES ovarian 29.5% and 45.6%

Cn1cc(-c2cc3c(Nc4ccc(CC(=O)Nc5cc(C(C)(C)C)on5)cc4)ncnc3[nH]2)cn1
6.89% (active) and 10.1% (inactive): EKVX NSCLC
active: SK-MEL-2 melanoma -60.5% and -81% | SN12C renal -10.9% and -7.98% | UO-31 renal -11.4% and 9.42% | TK-10 renal 0.328% and -17.2% | ACHN renal -6.75% and 6.73% | CAKI-1 renal -10.5% and 7.18% | A498 renal -60.1% | MOLT-4 leukemia 9.74% and 5.37% | RPMI-8226 leukemia -2.19% and -22.3% | OVCAR-8 ovarian 4.54% and 2.06% | OVCAR-5 ovarian -8.65% and 5.67% | OVCAR-4 ovarian -12.1% and 5.44% | SK-OV-3 ovarian -5.62% and -14.8% | IGROV1 ovarian -12.2% and 2.63% | OVCAR-3 ovarian -15.1% and -6.62% | HS 578T breast -22.4% and -15.2%
inactive: NCI/ADR-RES ovarian 79.5% and 80.3%
14.3% (inactive) and 5.35% (active): CCRF-CEM leukemia

Oc1ccccc1C=NCC1CCC(CN=Cc2ccccc2O)CC1 (stereo unspecified)
active: ACHN renal -13.8%
inactive: SK-MEL-2 melanoma 12.8% | EKVX NSCLC 109% | SN12C renal 91% | UO-31 renal 72.4% | TK-10 renal 98.2% | CAKI-1 renal 46.1% | A498 renal 117% | CCRF-CEM leukemia 83.9% | MOLT-4 leukemia 75.6% | SR leukemia 69.4% | RPMI-8226 leukemia 90.9% | OVCAR-8 ovarian 79.9% | OVCAR-5 ovarian 67.6% | OVCAR-4 ovarian 116% | IGROV1 ovarian 68.1% | OVCAR-3 ovarian 116% | HS 578T breast 114% | NCI/ADR-RES ovarian 80.4%

CC(C)C(=O)Nc1ccc([N+](=O)[O-])c(C(F)(F)F)c1
94.5% (inactive) and 5.73% (active): IGROV1 ovarian
inactive: SK-MEL-2 melanoma 111% and 28.9% | EKVX NSCLC 51.4% and 86.1% | SN12C renal 65.3% and 88% | UO-31 renal 76.1% and 71.9% | TK-10 renal 94.5% and 111% | ACHN renal 98.4% | CAKI-1 renal 69.2% and 100% | A498 renal 84.4% and 96% | CCRF-CEM leukemia 75.4% and 109% | MOLT-4 leukemia 76.8% and 97.8% | SR leukemia 76.4% and 88.4% | RPMI-8226 leukemia 63.9% | OVCAR-8 ovarian 101% and 56.1% | OVCAR-5 ovarian 90.4% | OVCAR-4 ovarian 83.1% and 92.5% | OVCAR-3 ovarian 86.3% and 98.2% | HS 578T breast 101% and 85.4% | NCI/ADR-RES ovarian 86.2% and 96%

Fc1ccccc1Nc1n[nH]c(=S)s1
inactive: SK-MEL-2 melanoma 116% | EKVX NSCLC 136% | SN12C renal 99.9% | UO-31 renal 95.5% | TK-10 renal 115% | ACHN renal 110% | CAKI-1 renal 113% | A498 renal 94.6% | MOLT-4 leukemia 114% | RPMI-8226 leukemia 110% | OVCAR-8 ovarian 103% | OVCAR-5 ovarian 99.2% | OVCAR-4 ovarian 122% | SK-OV-3 ovarian 110% | IGROV1 ovarian 126% | OVCAR-3 ovarian 107% | HS 578T breast 107% | NCI/ADR-RES ovarian 115%
active: CCRF-CEM leukemia -60%

CC(=O)c1ccc2c(c1)N(CCCN1CCN(CCO)CC1)c1ccccc1S2
inactive: EKVX NSCLC 83.9% and 60.6% | SN12C renal 99% and 53.6% | TK-10 renal 86.4% and 27.5% | ACHN renal 95.5% and 30.7% | CAKI-1 renal 77.3% and 15.7% | A498 renal 85.1% and 28.6% | CCRF-CEM leukemia 80.8% and 16.2% | RPMI-8226 leukemia 77.6% and 10.7% | OVCAR-8 ovarian 82.5% and 72.9% | OVCAR-5 ovarian 93% and 51.6% | OVCAR-4 ovarian 101% and 49.8% | SK-OV-3 ovarian 152% and 50.5% | OVCAR-3 ovarian 103% and 40.7% | NCI/ADR-RES ovarian 95.6% and 45.8%
56.9% (inactive) and 2.41% (active): UO-31 renal
active: SK-MEL-2 melanoma 2.74% and -42% | SR leukemia -30.2%
60.4% (inactive) and 4.26% (active): MOLT-4 leukemia
87.6% (inactive) and -20.1% (active): HS 578T breast

COc1ccc2cc3[n+](cc2c1OC)CCc1cc2c(cc1-3)OCO2
inactive: SK-MEL-2 melanoma 90.7% and 104% | EKVX NSCLC 26.3% and 65.5% | SN12C renal 30.2% and 49.2% | UO-31 renal 76.3% and 84.2% | TK-10 renal 137% and 98.3% | ACHN renal 91.2% | CAKI-1 renal 81.7% and 89.8% | A498 renal 86.8% and 90.8% | CCRF-CEM leukemia 70.8% and 67% | MOLT-4 leukemia 66% and 54.8% | SR leukemia 50% and 68.8% | RPMI-8226 leukemia 60.4% and 43.8% | OVCAR-8 ovarian 44.8% | OVCAR-5 ovarian 70.5% | OVCAR-4 ovarian 47.8% and 79.1% | IGROV1 ovarian 84.4% and 74.8% | OVCAR-3 ovarian 55.4% and 54.2% | HS 578T breast 79.6% and 73.5% | NCI/ADR-RES ovarian 99% and 101%

O=[N+]([O-])c1ccc(/C=N\NC(=S)Nc2ccc(F)cc2)cc1
99.4% (inactive) and -3.91% (active): CCRF-CEM leukemia
inactive: SK-MEL-2 melanoma 91.1% and 110% | EKVX NSCLC 91.9% and 102% | SN12C renal 105% and 92% | UO-31 renal 96.9% and 102% | TK-10 renal 109% and 107% | ACHN renal 86.2% and 93.4% | CAKI-1 renal 97.1% and 106% | A498 renal 119% | MOLT-4 leukemia 86.9% and 98.6% | RPMI-8226 leukemia 100% and 85.2% | OVCAR-8 ovarian 94.1% and 95.3% | OVCAR-5 ovarian 115% and 94.7% | OVCAR-4 ovarian 92.6% | SK-OV-3 ovarian 98.5% and 91.7% | IGROV1 ovarian 96.8% and 99.1% | OVCAR-3 ovarian 129% and 109% | HS 578T breast 93.4% | NCI/ADR-RES ovarian 100% and 89.8%

CN1CCN(CCC=C2c3ccccc3Sc3ccc(S(=O)(=O)N(C)C)cc32)CC1
inactive: SK-MEL-2 melanoma 68.5% and 53.7% | EKVX NSCLC 80.1% and 84.8% | SN12C renal 56.9% and 76.4% | UO-31 renal 36.7% and 56.9% | TK-10 renal 70.5% and 87.2% | ACHN renal 65.8% and 73.1% | CAKI-1 renal 48.5% and 94.9% | A498 renal 73.5% and 62.1% | CCRF-CEM leukemia 54.2% and 31.6% | MOLT-4 leukemia 46.3% and 28.2% | RPMI-8226 leukemia 26.4% and 23.4% | OVCAR-8 ovarian 83.8% and 95.7% | OVCAR-5 ovarian 80.1% | OVCAR-4 ovarian 80.6% and 85.2% | SK-OV-3 ovarian 87.7% and 96.7% | IGROV1 ovarian 62.1% and 58.2% | OVCAR-3 ovarian 91.4% and 71.7% | HS 578T breast 52.5% and 65.4% | NCI/ADR-RES ovarian 74.7% and 84.9%
